Source: PubChem
MCF10A rerep: A quantitative high throughput screen for small molecules that induce DNA re-replication in MCF 10a normal breast cells; MCF 10A DNA re-replication, Hoechst nuclear intensity, 48 h; Potency, µM (highest dose often 46.1 µM), most hits filed as activators; actives 2.9% (n = 350,000); AID 624296, 2012; note: nearly all actives have a fitted effect of over 50% in size
IL1B secr inh: qHTS for Inhibitors of Inflammasome Signaling: IL-1-beta AlphaLISA Primary Screen; THP-1 LPS/ATP IL-1B secretion, AlphaLISA, 16 h; active compounds read low; activity change, % at 57.5 µM; actives 4.7% (n = 360,000); AID 743279, 2014; in the data active = activity change below about -50%; inconclusive = mostly about -30% to -49%
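THP-1 cells pretreated 1 hr with compounds (up to 57.5 uM final), then stimulated with LPS (250 ng/mL final) plus ATP (1.25 mM final); secreted IL-1B measured by AlphaLISA after 16 hr, decreased signal indicating inhibition.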
SW480 rerep: A quantitative high throughput screen for small molecules that induce DNA re-replication in SW480 colon adenocarcinoma cells | SW480 DNA re-replication, Hoechst DNA content imaging, 48 h | Potency, µM (series often up to 46.1 µM), actives largely listed as activators | actives 1.8% (n = 340,000) | AID 624297, 2012; note: nearly all actives have a fitted effect of over 55% in size
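Compounds, transferred as 23 nL by pin tool, were incubated with cells for 48 hr; DNA content per nucleus was then quantified by Hoechst staining and fluorescence plate imaging.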
TDP1 cell CPT: qHTS for Inhibitors of human tyrosyl-DNA phosphodiesterase 1 (TDP1): qHTS in cells in presence of CPT | actives 12% (n = 420,000) | chicken DT40 Tdp1-/-;hTDP1 cells + 20 nM CPT, ATP luminescence, 48 h | Potency, µM (titrated, usually from 46.2 µM), usual class: inhibitors; note: nearly all actives have a fitted effect of over 55% in size
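Chicken DT40 Tdp1-/- cells complemented with human TDP1, 400 cells/well, exposed to compounds plus 20 nM camptothecin for at least 48 h at 37 C; viability read as ATP content by CellTiter-Glo luminescence.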
TDP1 cell noCPT: qHTS for Inhibitors of human tyrosyl-DNA phosphodiesterase 1 (TDP1): qHTS in cells in absence of CPT; DT40 Tdp1-/- hTDP1 cells, no CPT, ATP luminescence, 48 h; Potency, µM (titrated, usually from 46.2 µM), actives largely listed as inhibitors; actives 15% (n = 420,000); AID 686978, 2013; note: nearly all actives have a fitted effect of over 55% in size
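A cellular qHTS used chicken DT40 cells lacking endogenous Tdp1 but carrying stably transfected human TDP1. Compounds were applied without camptothecin, and cell growth kinetics were judged by ATP-dependent luminescence after ≥48 hr.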
Chronic BCR inh: qHTS Assay to Find Inhibitors of Chronic Active B-Cell Receptor Signaling; actives 0.05% (n = 340,000); Potency, µM (series often up to 46.1 µM), most hits filed as inhibitors; ABC-DLBCL IkBa-CBG/CBR reporter, luminescence ratio, 4 h; active = well fitted inhibition curve with a large enough effect in the signal ratio, with a control signal flat, not every such curve was filed as active; inconclusive = small, poorly fitted or top-dose-only effect, or effect the other way, or a change in a side signal; the % refers to the signal ratio
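Doxycycline induced both beetle luciferases in TMD8 lymphoma cells; IKK-driven degradation limits the IkappaBalpha-fused green signal, while red luminescence normalises for cell number and nonspecific effects. Compounds tested up to 46 uM, 4 hrs.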
Of the large screens only hits and unclear results are named; the others gave an inactive call. The list is not random: actives were taken first. Their share in the collection is about 19%. Unless noted, calls come from the whole dose curve; as a rule, active = well fitted curve in the direction sought with a large enough effect; inconclusive = small, poorly fitted or top-dose-only effect, or another doubt; inactive = no such curve, though single readings can be large; an effect the other way counts as inactive or inconclusive.

O=C(CSc1nncs1)N1c2ccccc2Sc2ccccc21	MCF10A rerep 8.2µM, SW480 rerep 21µM, TDP1 cell CPT inconclusive, TDP1 cell noCPT inconclusive
O=C(NCC(=O)N1CCN(c2ccccc2O)CC1)C1CCCCC1	TDP1 cell CPT 3.7µM, TDP1 cell noCPT inconclusive
CCOC(=O)Cn1nc(C)c(NC(=O)c2ccc(Cl)c([N+](=O)[O-])c2)c1C	IL1B secr inh -85, TDP1 cell noCPT inconclusive
N=C(N1CCCc2ccccc21)N1CCCc2ccccc21	SW480 rerep inconclusive, TDP1 cell CPT 16.4µM, TDP1 cell noCPT 20.6µM (no result: Chronic BCR inh)
O=C(c1cccc(F)c1)N1CCc2ccccc21	MCF10A rerep 0.184µM, Chronic BCR inh inconclusive
CCOc1cc(N2CCOCC2)c(OCC)cc1NC(=O)c1cc(S(=O)(=O)N2CCOCC2)ccc1Cl	MCF10A rerep inconclusive, SW480 rerep inconclusive
CCCCN(CCCC)S(=O)(=O)c1ccc(NC(=O)Cc2cccs2)cc1	TDP1 cell CPT inconclusive, TDP1 cell noCPT 21µM, Chronic BCR inh inconclusive
CCn1c(-c2ccc(N(C)C)cc2)nc2ccccc21	TDP1 cell CPT 12µM, TDP1 cell noCPT 3.7µM
CCN(CC)CCC(c1cc(OC)c(OC)c(OC)c1)c1c(OC)cc(OC)c2c(C)cc(=O)oc12 (configuration not stated)	TDP1 cell CPT 9.2µM, TDP1 cell noCPT 23µM
CNc1nc(NC#N)nc(SC)n1	TDP1 cell CPT 21µM, TDP1 cell noCPT inconclusive
CC(=O)c1cn(CCOc2cc(C)ccc2C)c2ccccc12	TDP1 cell CPT 3.7µM, TDP1 cell noCPT 4.1µM
Cc1cccc(C)c1NC(=O)C(=O)NCC(c1ccc2c(c1)OCO2)N1CCN(C)CC1 (configuration not stated)	none (no result: MCF10A rerep, IL1B secr inh, SW480 rerep, Chronic BCR inh)
Cc1sc2ncnc(SCC(=O)NNC(=O)c3ccco3)c2c1C	SW480 rerep inconclusive
Cc1ccc(NS(=O)(=O)c2sc3ccc(Cl)cc3c2C)cc1	MCF10A rerep inconclusive, IL1B secr inh -85, TDP1 cell CPT inconclusive, TDP1 cell noCPT inconclusive, Chronic BCR inh inconclusive
O=C1C=C(O)c2[nH]c(=O)ccc2C1=O	none (no result: Chronic BCR inh)
O=C(CN1C(=O)c2ccc([N+](=O)[O-])cc2C1=O)NCc1ccc(C(=O)O)cc1	none
Cc1ncc2c(n1)NC(=O)NC2	none (no result: Chronic BCR inh)
COc1ccc(S(=O)(=O)Nc2ccc(C)cc2)cc1N(C)S(=O)(=O)c1ccc(Cl)cc1	IL1B secr inh -60, SW480 rerep inconclusive, TDP1 cell CPT 23µM, TDP1 cell noCPT 18µM
CC(C)C[C@H](NC(=O)C1CCN(S(=O)(=O)c2ccccc2)CC1)C(=O)NCc1ccccn1	none
Cc1ccc(Nc2nc3ccccc3c3nnc(C)n23)c(C)c1	TDP1 cell CPT 11.6µM, TDP1 cell noCPT 8.2µM (no result: MCF10A rerep, IL1B secr inh, SW480 rerep, Chronic BCR inh)
Cc1cc2nc(-c3ccc(OCc4ccc(F)cc4)cc3)cc(C(F)(F)F)n2n1	none (no result: MCF10A rerep, IL1B secr inh, SW480 rerep, Chronic BCR inh)
CCCCOc1ccc(C(=O)N/N=C/c2cn[nH]c2-c2ccc(OC)c(OC)c2)cc1	IL1B secr inh -56, TDP1 cell CPT inconclusive, TDP1 cell noCPT inconclusive, Chronic BCR inh inconclusive
CCc1ccccc1N1CC(c2nnc(NC(=O)c3ccco3)s2)CC1=O (configuration not stated)	none (no result: MCF10A rerep, IL1B secr inh, SW480 rerep, Chronic BCR inh)
Cc1ccc(N2C(=O)CC(N(O)C3CC(=O)N(c4ccc(C)cc4)C3=O)C2=O)cc1 (configuration not stated)	TDP1 cell CPT inconclusive, TDP1 cell noCPT inconclusive
CC(=O)Nc1ccc(N=Cc2nc(-c3ccc(C)cc3)oc2O)cc1	none
CCOC(=O)N1CCN(S(=O)(=O)N2CCCC(C(=O)NCc3ccc(C)cc3)C2)CC1 (configuration not stated)	TDP1 cell CPT inconclusive, TDP1 cell noCPT inconclusive (no result: MCF10A rerep, SW480 rerep, Chronic BCR inh)
CC(C)CNCC(=O)N1c2ccccc2Sc2ccccc21	TDP1 cell CPT 16µM, TDP1 cell noCPT inconclusive
OCC[C@@H]1NCc2cc(CO)cc(-c3ccccc3)c21	IL1B secr inh inconclusive, TDP1 cell CPT 21µM, TDP1 cell noCPT 18µM (no result: Chronic BCR inh)
CCOC(=O)C1CCCN(Cc2nc(CC3CC3)no2)C1 (configuration not stated)	none
COc1ccc(N2CCN(C(=O)CCC(=O)c3cc(C)sc3C)CC2)cc1	TDP1 cell CPT inconclusive, TDP1 cell noCPT 16µM
Cc1cc(=O)c(C(=O)Nc2cccc(C(=O)NC3CC3)c2)nn1-c1ccccc1	none (no result: MCF10A rerep, SW480 rerep, Chronic BCR inh)
O=C1CC(/C=C/c2ccncc2)=Nc2ccccc2N1	MCF10A rerep inconclusive, SW480 rerep 16µM, TDP1 cell CPT 5.8µM, TDP1 cell noCPT 5.8µM (no result: IL1B secr inh)
CCOC(=O)[C@H]1[C@H]2COc3ccccc3[C@@H]2N2C(=O)c3cc(OC)ccc3NC(=O)[C@@]12C	Chronic BCR inh inconclusive
CCOC(=O)C1CCN(C(=O)c2ccccc2NS(=O)(=O)c2ccccc2)CC1	none
O=C1[C@@H]2Cc3c([nH]c4ccccc34)C(c3ccc([N+](=O)[O-])cc3)N2C(=O)CN1C1CC1 (some centres not stated)	TDP1 cell CPT 2.59µM, TDP1 cell noCPT 4.61µM, Chronic BCR inh inconclusive
CC(C)(Cc1nc2ccccc2[nH]1)c1nc2ccccc2[nH]1	TDP1 cell CPT inconclusive (no result: MCF10A rerep, SW480 rerep, Chronic BCR inh)
CCNC(COC(=O)c1ccc([N+](=O)[O-])cc1)C1CCCCC1 (configuration not stated)	TDP1 cell CPT inconclusive, TDP1 cell noCPT inconclusive (no result: Chronic BCR inh)
Cc1ccccc1C1c2[nH]c3ccccc3c2CCN1CCCn1cccn1 (configuration not stated)	TDP1 cell CPT inconclusive, TDP1 cell noCPT 13µM
